Results published in ChEMBL document CHEMBL3988442, “University of Dundee, Small-Polar-MMV Screening Library” (2021).
In all, about 48,000 compounds went through this assay and about 13,000 (27%) showed an effect of 50% or more. Some of the results follow.

tested on: Wolbachia pipientis; test: Anti-Wolbachia Cell-Based Screen; format: functional; parameters: scale not given: in the data most compounds retested in dose-response had high values; conditions: 5 µM

| SMILES | Percent Effect [%] |
| --- | --- |
| COCc1ccccc1C(=O)NCCCN1CCCC1C(=O)N(C)C (stereo not given) | -20.3 |
| Cc1nc(NC(=O)C(C)S(C)(=O)=O)sc1Cc1ccc(F)cc1 (stereo not given) | 3.284 |
| CCOc1ncccc1NC(=O)c1cc2c(s1)CCC2 | -11.29 |
| O=C1C=CC=N/C1=C(/O)NCCNS(=O)(=O)N1CCCCCC1 | -2.703 |
| CCCN1CCc2[nH]cnc2C12CCN(C(=O)CCn1cccn1)CC2 | -44.41 |
| CCc1ccc2nc(C)cc(C(=O)NC3CCNC3=O)c2c1 (stereo not given) | 1.98 |
| COc1c(C2CCCN2Cc2nc(-c3ccco3)no2)c(C)nn1C (stereo not given) | 131.1 |
| CCCc1nc(CN2CCCC2Cn2cccn2)cs1 (stereo not given) | -10.42 |
| Cc1ccnc(N2CCN(C[C@]3(O)CCCN4CCCC[C@@H]43)CC2)c1 | -8.166 |
| COc1cccc(CN2CCOC(Cn3nc(C)cc3C)C2)c1 (stereo not given) | -2.903 |
| N#Cc1ccc(CS(=O)(=O)NC(=O)c2ccc(C#N)cc2)cc1 | 0.6106 |
| O=C(O)C(F)(F)F.O=C(c1ccco1)N1CCc2ncnc(Oc3cccnc3)c2CC1 | 1.407 |
| CC(CCc1ccccc1F)C(=O)NS(=O)(=O)CC1CC1 (stereo not given) | -8.345 |
| CCn1nnc2c1C(COC)CN(Cc1ccsc1)C2.O=C(O)C(F)(F)F (stereo not given) | -6.299 |
| Cn1cc(C(=O)N2C[C@@H]3COC[C@]3(COCc3cccnc3)C2)cn1 | 5.656 |
| CCC(O)CN1CCN(C(=O)c2cccn2Cc2ccccc2)CC1 (stereo not given) | -11.52 |
| Cc1ccc(N2CCCC3(CCCC(=O)N3)C2)nn1.O=C(O)C(F)(F)F (stereo not given) | -15.09 |
| OC1(CN2CCCC2)CCCN(Cc2ccc(F)cc2Cl)C1 (stereo not given) | -5.76 |
| COCC1N(C(=O)c2ccc3c(c2)OCCCO3)[C@H]2CC[C@]1(O)CC2 (stereo not given in full) | 106.3 |
| CC(C)=CCN1CCN(CCCOc2ccccc2)[C@H]2CS(=O)(=O)C[C@H]21 | -8.839 |
| O=C(c1ncc[nH]1)N1CCC(Cn2cc(-c3cccc(Cl)c3)nn2)CC1 | -5.477 |
| COC(=O)N1CCc2ccccc2C1C(=O)NCc1cccs1 (stereo not given) | 1.281 |
| Brc1cnc(NCCCOCC2CCOCC2)nc1 | 13.33 |
| Cc1cnn(CC2CCCCN2C(=O)CN(C)C2CC2)c1 (stereo not given) | 4.023 |

| SMILES | Percent Effect [%] |
| --- | --- |
| CC1c2ncc(Cn3cncn3)n2CCN1C(=O)Cc1cccs1 (stereo not given) | -8.694 |
| Cc1ccc(NC(=O)Nc2cnc(N3CCN(C)CC3)nc2)cc1 | 130.1 |
| CS(=O)(=O)NC[C@@H]1OC[C@H]2CN(C(=O)c3cnccn3)CC[C@H]21 | -5.14 |
| COCC(=O)N1CCN(Cc2cccnc2)c2ncccc2C1.O=C(O)C(F)(F)F.O=C(O)C(F)(F)F | 107.3 |
| O=C1NC2(CCc3ccccc31)CCN(C(=O)c1cccnc1)C2 (stereo not given) | 113.1 |
| Cc1ccccc1-c1cncc(C2CCN(C3CCOCC3)CC2)n1 | 110.9 |
| CO[C@H]1CCN(S(=O)(=O)c2cn(C)cn2)[C@H]1Cc1cccnc1.O=C(O)C(F)(F)F.O=C(O)C(F)(F)F | -4.938 |
| O=C(c1cncnc1)N1CCCC(c2nccs2)C1 (stereo not given) | 117.1 |
| Cc1cc(C(=O)N2CCc3ncc(CN4CCCC4)n3CC2)no1.O=C(O)C(F)(F)F | -20 |
| Cn1cc(N2CCC(NC(=O)c3c(F)cccc3Cl)C2=O)cn1 (stereo not given) | -23.29 |
| CC(C)NC(=O)C1CCc2nnc(CNC(=O)c3ccc(Cl)cc3Cl)n21 (stereo not given) | 98.13 |
| Cl.O=C(Nc1cccc(F)c1)C1=NOC2(CCNCC2)C1 | 1.069 |
| O=C(c1n[nH]c(=O)c2ccccc12)N1CCCCC1c1ccn[nH]1 (stereo not given) | -2.968 |
| CN(Cc1ccccc1)c1ncccc1CNC(=O)c1ccnn1C | -0.05459 |
| N#Cc1ccc(CN2CCCCC2Cn2cncn2)cc1 (stereo not given) | 10.73 |
| CNC(=O)CN1CC[C@H]2CN(C(=O)c3cccn3C)C[C@H]2C1.O=C(O)C(F)(F)F | 94.61 |
| CCCC(C)CS(=O)(=O)NCc1cccnc1OC (stereo not given) | 6.664 |
| O=C(CCCn1ccnc1)N[C@H]1CN(C2CCCC2)C[C@@H]1C1CC1 | -1.542 |
| CC(C)(C)C(O)CN1CCN(Cc2cccc(C#N)c2)CC1 (stereo not given) | -1.667 |
| O=C(NCc1cccnc1)c1nc2c(s1)CCCN2C(=O)C1CC1.O=C(O)C(F)(F)F | 105.9 |
| c1ccc(SCCN2CCCC(Cn3ccnc3)C2)cc1 (stereo not given) | -2.811 |
| CCc1nc(CNC(=O)C2CCC(=O)N(Cc3ccccc3F)C2)no1 (stereo not given) | -29.1 |
| CC(C)C(=O)N1CCN(Cc2ccccn2)CC2(CC(=O)N(C)C2)C1.O=C(O)C(F)(F)F.O=C(O)C(F)(F)F (stereo not given) | 98.24 |
| CN(C)C(=O)c1ccc(OC2CCOCC2)cc1 | 14.67 |

| SMILES | Percent Effect [%] |
| --- | --- |
| CCS(=O)(=O)N1C[C@@H](O)[C@H](N(C)Cc2ccc(F)cc2)C1 | 127.5 |
| Cc1nsc(NC(=O)N2CCN(Cc3ccc(F)cc3)C(=O)C2)n1 | 3.543 |
| CC(C)c1noc(CN2CCN(C(=O)c3cccnc3O)CC2)n1 | 109.3 |
| Cc1ccc(N2CCCC3(COCCN(c4ncccn4)C3)C2)nn1.O=C(O)C(F)(F)F (stereo not given) | 82.98 |
| O=C(c1cnc(-c2cccs2)s1)N1CCCC(n2ccnc2)C1 (stereo not given) | 98.86 |
| O=C(c1ccncc1)N1CCC(Oc2cccc(C(F)(F)F)c2)CC1 | -12.2 |
| Cc1nc(N2CCCC2)nc2c1CN(C(=O)NC(C)C)CC2 | 102.9 |
| CC(C)NC(=O)C1CN(C(=O)c2ccc(F)cc2)CC12CCOCC2 (stereo not given) | 19.27 |
| CN(C)c1ccc(NC(=O)N2CCCC2c2ccsc2)cn1 (stereo not given) | 11.58 |
| Cc1ccc(Cl)cc1-n1nnnc1C1(N2CCCC2)CCCC1 | -26.05 |
| CC(C)c1nc(CN2CCOC(Cn3cncn3)C2)cs1 (stereo not given) | 78.62 |
| CN1CC2(CCCN(Cc3cccc(CCN)c3)C2)OC1=O (stereo not given) | 105.3 |
| CNC(=O)CS(=O)(=O)C1CCN(S(=O)(=O)c2cccc(C(C)=O)c2)CC1 | -4.98 |
| CS(=O)(=O)N1C[C@H]2CNC[C@@]2(C(=O)NCCOc2ccccc2)C1 | -7.447 |
| CCCc1nc(CN2CCCC(Cn3cncn3)C2)no1 (stereo not given) | 15.71 |
| Cc1ncnc2c1CCN(C(=O)c1cccn1C)CC2 | -19.88 |
| O=C(NCc1csc(Br)c1)c1ccncc1 | 3.838 |
| O=C(NCc1cccnc1)[C@H]1C[C@@H]2CCN(c3ccncn3)C[C@H]2O1.O=C(O)C(F)(F)F.O=C(O)C(F)(F)F | 98.22 |
| Cc1nc2cc(F)cc(C(=O)N3CCN(CCO)CC3)c2nc1C | -10.5 |
| CC(=O)N1CCC(NC(=O)c2cc(Cl)ccc2O)CC1 | 5.076 |
| O=C(c1ccncc1)N1CCC2(COc3ncccc3S(=O)(=O)N2)C1 (stereo not given) | 101.3 |
| O=C1O[C@@H]2CN(Cc3cccc(F)c3)C[C@@H]2N1CCCN1CCOCC1 | 11.87 |
